Among the test systems are SK-MEL-2 melanoma; EKVX NSCLC; SN12C renal; UO-31 renal; TK-10 renal; ACHN renal; CAKI-1 renal; A498 renal; CCRF-CEM leukemia; MOLT-4 leukemia; SR leukemia; OVCAR-8 ovarian; OVCAR-5 ovarian; OVCAR-4 ovarian; SK-OV-3 ovarian; IGROV1 ovarian; OVCAR-3 ovarian; HS 578T breast; NCI/ADR-RES ovarian.
Assay in all cases: NCI-60 one-dose screen, 48 h (100 = growth as untreated, 0 = no growth, -100 = all killed)
Conditions in all cases: 10 µM unless noted

Each structure is given as a SMILES string. This is part of a sample that, as a whole, favours compounds with a hit. Of some 83,000 tested, about 20% had one in any assay.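 In brief: 96-well plates, 48 h treatment, single concentration, percent growth endpoint.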 Values without a mark were called inactive. Activity calls are given as the source filed them. How the source made its calls: active means growth percent below 10; inactive means the rest.

With `N[C@@H](Cc1ccccc1)[C@@H](O)C(=O)NCc1ccc(F)cc1`, the growth with SK-MEL-2 melanoma was 117%; in the assay on EKVX NSCLC, 103%; in the assay on SN12C renal, 93.4%; in the assay on UO-31 renal it was 90.8%; in the assay with TK-10 renal, 105%; with ACHN renal, 108%. Moreover, the growth with CAKI-1 renal is 91.3%; with A498 renal, 96.2%; in the assay on CCRF-CEM leukemia it was 111%; with MOLT-4 leukemia it was 109%; with SR leukemia, 95.1%; in the assay on OVCAR-8 ovarian, 104%. For the same compound, the growth with OVCAR-5 ovarian was 98.7%; with OVCAR-4 ovarian, 103%; in the assay with SK-OV-3 ovarian, 120%; with IGROV1 ovarian it was 107%; with OVCAR-3 ovarian it was 117%; with HS 578T breast, 104%. In addition, the growth with NCI/ADR-RES ovarian is 110%.
For `O=c1c2cc(F)ccc2sc2c(N3CCCCC3)nc3ccccc3c12`, the growth in the assay on SK-MEL-2 melanoma was 115%; in the assay with EKVX NSCLC, 103%; in the assay on SN12C renal, 99.1%; with UO-31 renal, 78.8%; in the assay with TK-10 renal it was 109%; in the assay with ACHN renal, 102%. Also, the growth with CAKI-1 renal is 101%; in the assay with A498 renal it was 64.6%; in the assay on CCRF-CEM leukemia it was 110%; in the assay with MOLT-4 leukemia, 111%; with SR leukemia, 121%; with OVCAR-8 ovarian, 99.6%. Moreover, the growth in the assay on OVCAR-5 ovarian is 98.4%; in the assay with OVCAR-4 ovarian, 116%; with SK-OV-3 ovarian, 103%; in the assay with IGROV1 ovarian, 101%; in the assay on OVCAR-3 ovarian, 110%; in the assay on HS 578T breast, 105%. In addition, the growth in the assay on NCI/ADR-RES ovarian is 101%.
As to `CNCCCNc1nc2ccccc2c2c(=O)c3cc(F)ccc3sc12`, the growth was 91% with SK-MEL-2 melanoma; 64.7% in the assay on EKVX NSCLC; 58.7% in the assay with SN12C renal; 20.8% with UO-31 renal; 43.3% with TK-10 renal; 10.9% with ACHN renal. Besides, the growth in the assay with CAKI-1 renal is -60.9% (active); in the assay on A498 renal, 28%; in the assay with CCRF-CEM leukemia, -3.67% (active); in the assay on MOLT-4 leukemia it was -27.9% (active); with SR leukemia, -35.9% (active); with OVCAR-8 ovarian, 28%. For the same compound, the growth with OVCAR-5 ovarian is 66.3%; in the assay with OVCAR-4 ovarian it was 19.9%; with SK-OV-3 ovarian it was 75.4%; with IGROV1 ovarian, 41.4%; with OVCAR-3 ovarian it was -1% (active); in the assay with HS 578T breast it was 37.8%. For the same compound, the growth with NCI/ADR-RES ovarian is 21.4%.
In the case of `CCCCCCn1c(-c2ccc(C(=O)O/N=C(\N)c3ccc4ccccc4c3)cc2)nc(-c2ccccc2)c1-c1ccccc1`, the growth in the assay on SK-MEL-2 melanoma was 88.6%; in the assay on EKVX NSCLC, 18%; in the assay with SN12C renal it was 45.6%; with UO-31 renal it was -85.4% (active); in the assay on TK-10 renal, 47.4%; with ACHN renal, 0.0407% (active). Besides, the growth was 33.9% in the assay with CAKI-1 renal; 51.4% in the assay on A498 renal; 18.5% with CCRF-CEM leukemia; 41.2% with MOLT-4 leukemia; -37.7% (active) with SR leukemia; 64.6% in the assay with OVCAR-8 ovarian. For the same compound, the growth was 71.6% in the assay with OVCAR-5 ovarian; 56.8% with OVCAR-4 ovarian; 91% with SK-OV-3 ovarian; -48.3% (active) in the assay with IGROV1 ovarian; 74.8% in the assay with OVCAR-3 ovarian; 46.8% in the assay on HS 578T breast. Further, in the assay on NCI/ADR-RES ovarian, the growth is 3.92% (active).
As to `Cn1cc(-c2cc3ncnc(Nc4ccc(CC(=O)Nc5cc(C(C)(C)C)on5)cc4)c3s2)cn1`, the growth is 14% in the assay on SK-MEL-2 melanoma; 60.2% in the assay on EKVX NSCLC; 15.4% in the assay on SN12C renal; 11% in the assay with UO-31 renal; 17.8% with TK-10 renal; 14.1% in the assay with ACHN renal. Further, the growth in the assay with CAKI-1 renal is 9.29% (active); in the assay with A498 renal, -18.6% (active); with CCRF-CEM leukemia it was 10.8%; in the assay with MOLT-4 leukemia it was 17.4%; in the assay with SR leukemia, 10.9%; in the assay with OVCAR-8 ovarian it was 40.7%. In addition, the growth in the assay on OVCAR-5 ovarian was 61.6%; in the assay on OVCAR-4 ovarian, 34.7%; in the assay on SK-OV-3 ovarian, 10.4%; with IGROV1 ovarian it was 11.1%; in the assay with OVCAR-3 ovarian, 36.6%; in the assay on HS 578T breast, 15.6%. For the same compound, the growth in the assay with NCI/ADR-RES ovarian was 60.6%.
With `COc1ccc(-c2cc(-c3ccc(Cl)cc3)c(C#N)c(=O)n2CCCCCC(=O)Nc2ccccc2N)cc1`, the growth is 58.5% in the assay with SK-MEL-2 melanoma; 51.5% in the assay on EKVX NSCLC; 41.9% with SN12C renal; 43% in the assay with UO-31 renal; 78.3% in the assay on TK-10 renal; 34.2% in the assay on ACHN renal. Moreover, the growth with CAKI-1 renal is 7.69% (active); with A498 renal, 39.1%; in the assay with CCRF-CEM leukemia, 32.5%; with MOLT-4 leukemia it was 35.2%; in the assay with SR leukemia it was -1.58% (active); in the assay on OVCAR-8 ovarian, 29.8%. Moreover, the growth with OVCAR-5 ovarian is 52.2%; in the assay with OVCAR-4 ovarian it was 54.7%; with SK-OV-3 ovarian, 63.6%; in the assay on IGROV1 ovarian, 37.6%; in the assay on OVCAR-3 ovarian, 58.3%; in the assay on HS 578T breast, 70%. Further, in the assay with NCI/ADR-RES ovarian, the growth was 33.3%.
As for `COc1ccc(C(=O)N=Nc2c(O)n(C)c3ccccc23)cc1`, the growth with SK-MEL-2 melanoma is 114%; in the assay on EKVX NSCLC it was 77%; with SN12C renal, 94.5%; in the assay with UO-31 renal, 69.3%; with TK-10 renal it was 146%; in the assay with ACHN renal, 91.4%. Further, the growth with CAKI-1 renal was 82.3%; with A498 renal, 99.5%; with CCRF-CEM leukemia, 94.2%; in the assay on MOLT-4 leukemia, 99.9%; in the assay on SR leukemia, 80.5%; in the assay on OVCAR-8 ovarian, 95.6%. Also, the growth was 105% with OVCAR-5 ovarian; 91.9% in the assay with OVCAR-4 ovarian; 87.2% in the assay with SK-OV-3 ovarian; 90.2% with IGROV1 ovarian; 104% in the assay with OVCAR-3 ovarian; 99.5% in the assay with HS 578T breast. The growth in the assay with NCI/ADR-RES ovarian was 91.5%.

The record behind these values is PubChem BioAssay (NCI).
